Screens: PubChem, The Scripps Research Institute Molecular Screening Center
SMARCA2 act: SMARCA2 function activation, primary screen; MG213 cells, MMTV-luciferase reporter, dexamethasone, overnight; activation, % at 9.1 µM; actives 1% (n = 370,000); AID 652017; in the data active means activation above about 7.8%
ssDAF12 agonist: S. stercoralis DAF-12 activation, primary screen. HEK293 ssDAF-12/GRIP1 lit1-tk-luc reporter, luminescence; % of 3 µM dafachronic acid response. activation, % at 6.8 µM. actives 1% (n = 370,000);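 active means activation above the mean over all tested compounds plus 3 SD, cut at about 0.9% in these data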
hgDAF12 agonist: agonists of H. glycines DAF-12 nuclear receptor | activation, % at 6.8 µM | AID 687014 | HEK293 GAL4-hgDAF12 UAS-luciferase reporter, agonist luminescence; normalized to butyrate control | actives 1.8% (n = 370,000);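 active means activation above a cutoff set at the mean of all screened compounds plus 3 SD, cut at about 10% in these data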
DAX1 inh-1: inhibits human nuclear receptor DAX1 | actives 0.99% (n = 340,000) | AID 504766 | HEK293 Gal4-DAX1 luciferase reporter, luminescence | inhibition, % at 6.75 µM;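 active means inhibition above the mean over all tested compounds plus 3 SD, cut at about 4.2% in these data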;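 further: inhibition shows as a rise in luminescence from relieved DAX1 repression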
Target sequence (P51843 207-470 limits assumed): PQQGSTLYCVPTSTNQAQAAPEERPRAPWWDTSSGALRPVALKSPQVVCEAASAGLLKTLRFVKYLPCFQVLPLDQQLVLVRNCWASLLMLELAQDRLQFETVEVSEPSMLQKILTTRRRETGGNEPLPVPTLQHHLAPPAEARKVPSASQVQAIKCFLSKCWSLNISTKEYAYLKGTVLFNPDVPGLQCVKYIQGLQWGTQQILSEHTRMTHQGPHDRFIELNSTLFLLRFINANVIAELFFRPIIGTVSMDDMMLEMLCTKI
DAX1 inh-2: DAX1 (NR0B1) inhibition, primary screen; HEK293T StAR-luciferase reporter, SF-1/DAX-1 repression relief; inhibition, % at 6.8 µM; actives 1.1% (n = 370,000); AID 652010;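 active means inhibition above the mean over all tested compounds plus 3 SD, cut at about 3.6% in these data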;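 further: higher inhibition means more luminescence from relief of DAX-1 repression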
hcDAF12 agonist: H. contortus DAF-12 activation, primary screen; activation, % at 6.8 µM; actives 1.4% (n = 370,000); AID 652067; HEK293 hcDAF-12 lit1-tk-luc reporter, luminescence; 0% DMSO, 100% Δ7-dafachronic acid;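 active means activation above the mean of all tested compounds plus 3 SD, cut at about 5.5% in these data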
A number is an active result; . = inactive; / = no result shown. Sampled rows, rich in hits. Any-hit rate of the full collection: about 4.8%.

SMILES	SMARCA2 act	ssDAF12 agonist	hgDAF12 agonist	DAX1 inh-1	DAX1 inh-2	hcDAF12 agonist
O=C1[C@@H](C2CC2)[C@@H]2c3ccccc3C=NN2[C@@H]2c3ccccc3C=NN12	.	.	.	/	.	.
CCn1cc(CN2CCC(C(=O)Nc3ccc(Oc4ccccc4F)cc3)CC2)cn1	.	.	.	.	.	.
CC1(CCC(=O)N2CCCC(N3CCN(c4ccc(F)cc4)CC3)C2)CC1 (stereo not drawn)	.	.	.	.	.	.
COc1ccccc1NC(=S)NNC(=O)c1ccccc1Br	.	1.3	.	.	.	.
O=C(O)COn1c(-c2ccc(Cl)cc2)nc2ccc(Cl)cc21	.	.	.	.	.	6.2
CCn1ncc(C(=O)Nc2cc(C)on2)c1C	.	.	11.8	.	.	.
CC1CN/C(=C\C(=O)c2ccccc2)C(=O)N1 (stereo not drawn)	.	.	.	.	.	.
CCOC(=O)C(Cc1ccccc1)c1ccnc2ncnn12 (stereo not drawn)	.	.	.	.	.	.
COc1ccc(-c2coc3cc(O)c(OC)cc3c2=O)cc1	.	.	.	.	.	.
CN(CC(=O)Nc1ccc(Cl)c(S(=O)(=O)N2CCOCC2)c1)C(=O)c1ccc(C#N)cc1	.	.	.	.	.	.
Cc1ccc(N2N=C(c3ccc(F)cc3)CC2c2ccco2)cc1 (stereo not drawn)	.	.	.	5.1	.	.
O=C(Nc1cccc2ccccc12)c1ccccc1	.	.	.	.	.	5.6
O=C(NCc1ccccc1CN1CCCC1)C1CCN(C(=O)c2ccc(F)cc2)CC1	.	.	.	.	3.8	.
CCOC(=O)C1CCN(C(=O)c2cc3cc4ccc(OC)cc4nc3o2)CC1	.	.	.	.	3.8	.
C[C@H](NC(=O)c1ccco1)C(=O)Nc1nnc(SCc2ccccc2)s1	.	.	.	.	3.7	.
CCc1ccc(Oc2cc(C)nc(N)n2)cc1	.	.	11	.	.	.
C=Cn1ccnc1CC(O)c1ccc(OC)cc1 (stereo not drawn)	.	.	.	5.8	.	.
COc1ccc(C(=O)/C(=C/N(C)C)S(=O)(=O)c2ccccc2)cc1	.	.	12.1	.	.	.
CCCOc1cccc(C2C(C(=O)c3ccc(C)o3)=C(O)C(=O)N2CCN2CCOCC2)c1 (stereo not drawn)	.	.	.	.	.	5.8
O=C1C(=O)N(CCN2CCOCC2)C(c2ccccc2)/C1=C(\O)c1ccc2c(c1)OCCO2 (stereo not drawn)	.	.	.	.	4.0	.
CC1CCCN(S(=O)(=O)c2ccc(CN3C(=O)c4cccnc4C3=O)cc2)C1 (stereo not drawn)	.	.	.	.	3.8	.
O=C(NCC(=O)N1CCCCCCC1)c1ccc(Br)o1	.	.	.	6.0	.	.
CCCn1c(SCC(=O)NCCCN2CCCC2=O)nc2ccccc2c1=O	.	.	.	.	.	.
COc1ccc(C(C)=O)cc1CSc1nnc(Nc2c(C)cccc2C)s1	.	.	.	4.6	.	.
Cc1ccc(NC(=O)/C=C/C(=O)O)c([N+](=O)[O-])c1	7.8	.	.	.	.	.
SMILES	SMARCA2 act	ssDAF12 agonist	hgDAF12 agonist	DAX1 inh-1	DAX1 inh-2	hcDAF12 agonist
COc1ccc(-c2cc(CNc3nc4cc(-c5ccccc5C)sc4c(=O)n3C)on2)cc1	.	.	.	/	4.3	.
O=C(Nc1ccccc1F)c1ccc2nc(N3C(=O)CCC3=O)sc2c1	.	.	.	7.1	.	.
COc1ccccc1N1CCN(C2CCN(C(=O)c3ccc(F)cc3)CC2)CC1	.	.	.	.	.	.
Cc1cccc(NC(=O)NCc2ccc3c(c2)OCO3)c1	.	.	.	.	4.4	.
CN(C)c1ccc(C(=O)OCC(=O)N2CCCC2)cc1	.	0.9	.	.	.	.
CC1=C(C(=O)N(C(C)C)C(C)C)CC(CC(=O)NCCCN(C)C)C(=O)N1CCCN1CCCC1=O (stereo not drawn)	.	.	.	/	.	.
COC(=O)c1c(NC(=O)c2ccccc2)sc(C(N)=O)c1C	.	1.0	.	.	.	.
Cc1sc2ncnc(SCC(=O)N3CCCC(C(F)(F)F)C3)c2c1C (stereo not drawn)	.	.	.	.	.	.
CCCc1cc(=O)[nH]c(N/N=C/C=C\c2ccccc2)n1	.	.	.	4.9	.	.
O=C(C1CCN(Cc2ccc(OCc3ccccc3)cc2)CC1)N1CCCC1	.	.	.	.	.	.
COc1ccc(C(=O)/C=C/c2ccccc2OC)c(OC(=O)c2ccc([N+](=O)[O-])cc2)c1	.	.	.	.	.	.
Cc1cc(Cl)ccc1NC(=S)NCc1ccccc1	.	.	.	.	.	.
NC1=NC(=O)C(=Cc2ccccc2)S1	.	.	.	.	.	.
CC(=O)Oc1cccc(C2=CC(=O)CC(C)(C)C2=O)c1	.	.	.	.	.	.
Cc1cc(Cl)ccc1Nc1ncccc1C(N)=O	.	.	.	9.6	.	.
O=C(COc1ccccc1Cl)Nc1ccc(N2CCN(C(=O)c3ccccc3)CC2)cc1	.	.	.	.	.	.
Cc1cccc(C)c1NC(=O)C(c1ccccc1)N1CCN(C)CC1 (stereo not drawn)	.	.	.	/	4.4	.
O=C(COC(=O)C1(c2ccccc2)CC1)N1CCN(c2ccc(F)cc2)CC1	.	.	.	.	.	.
O=C(O)CCC(=O)Nc1cccc2cccnc12	.	.	.	5.2	.	.
Clc1ccc(OCCCCSc2ncccn2)cc1	.	.	.	.	.	.
C=CCOc1ccc(Cl)cc1-c1noc(-c2csc([C@H]3C[C@H](O)[C@@H](CO)O3)n2)n1	.	.	.	/	.	.
O=C(C1CC=CCC1)N1CCN(S(=O)(=O)c2ccc(F)cc2)CC1 (stereo not drawn)	.	.	.	.	.	.
CCOC(=O)CNC(=O)CSc1nc(C)cc(C)c1C#N	.	.	.	.	.	.
COC1OC(CO)C(N(C)C(C)=O)C1O (stereo not drawn)	.	.	.	4.8	.	.
Cc1nc(N)[nH]c(=O)c1CCCNc1ccc(CCC2(CCl)OCCO2)cc1	.	.	12.8	.	.	.
CCCCN(C=O)c1c(CC)nc2ccc(C(=O)NCCOc3ccc(OC)cc3)cn12	.	.	.	/	.	.
COc1cccc(-c2cc(C(=O)NCc3cccs3)no2)c1	.	.	13	.	.	.
O=C(CN(CC(=O)N1CCOCC1)S(=O)(=O)c1ccc(Br)s1)N1CCOCC1	.	.	.	6.8	.	.
CCOC(=O)N1CCC(n2c(SCC(=O)NCCC3=CCCCC3)nc3ccccc3c2=O)CC1	.	.	.	4.4	.	.
